About 310 (2.8%) of roughly 11,000 compounds were called active. The sample holds actives, similar compounds and a random draw of the others, so the mix is not that of the screen. No stated cut-off is given here; in the data, active means activity change below about -85%; inactive means the rest.

This assay has as its system intestinal alkaline phosphatase [Mus musculus]. As to the kind of experiment: activators of mouse IAP, confirmation, biochemical, luminescence, single concentration (AID 434970). The following applies: purified mouse IAP, CDP-Star luminescence, 30 min, at 10 µM; activation factor: measured here: IAP activation factor, stronger effect = higher value; activity change, negative = activation: stronger effect = lower value.
As for `O=C(Nc1ccc(F)cc1)Nc1csc2ccccc12`, the activation factor came to 1.94 and the activity change, negative = activation is -93.7% (inactive).
On the same counts, the results for `CCn1nc(C(=O)Nc2cccc(C(F)(F)F)c2)c(Cl)c1Cl` are 0.952 and 4.85% (inactive).
On the same counts, the results for `CC1(C)CC2CC(C)(CN2C(=O)CN2C(=O)c3ccccc3C2=O)C1` (centres undefined) are 1.09 and -8.65% (inactive).
The like results for `CCn1nnnc1SCC(=O)c1cccc(OC)c1` were, in that order, 0.96 and 4.05% (inactive).
Turning to `S=C(Nc1ccc(Cl)cc1)NC1CC2CCC(C1)N2Cc1ccccc1` (centres undefined), the activation factor was found to be 1.64 and the activity change, negative = activation is -64% (inactive).
As to `O=C(Nc1nccs1)C1CC2CCC1C2` (centres undefined), the activation factor was 1.01 and the activity change, negative = activation is -0.6% (inactive).
The like results for `CC(C)CCNC(=O)NC(=O)CSc1nnc(COc2ccccc2Cl)o1` were, in that order, 1.04 and -4.3% (inactive).
On the same counts, the results for `CCOC(=O)C1CCN(CCC(=O)Nc2ccccc2Cl)CC1` are 0.996 and 0.35% (inactive).
On the same counts, the results for `O=C(CN1N=C(C(F)(F)F)CC1(O)c1ccc([N+](=O)[O-])cc1)c1ccccc1` (centres undefined) are 1.07 and -7.45% (inactive).
In the case of `COc1ccc(C2CC(c3cccc(F)c3)=NN2c2ccc(S(N)(=O)=O)cc2)cc1` (centres undefined), the activation factor is 1.67 and the activity change, negative = activation was -67.2% (inactive).
On the same counts, the results for `O=C(Nc1ccc(Cl)cc1)Nc1ccc(N2CCOCC2)cc1` are 1.17 and -16.9% (inactive).
As to `COc1ccc(C(=O)NCC(C)C)c(OC)c1`, the activation factor amounted to 0.893 and the activity change, negative = activation was 10.7% (inactive).
The like results for `Cc1ccccc1NC(=S)NC(NC(=O)c1ccccc1C)C(Cl)(Cl)Cl` (centres undefined) were, in that order, 2.07 and -107% (active).
In the case of `C#CCOCCOCCOCCNc1nc(N2CCN(C(=O)CCCCCCCCCCNC(=O)Cn3cc(C[C@@H](C)O)nn3)CC2)nc(N2CCN(C(=O)CCCCCCCCCCNC(=O)[C@H](CCCN=C(N)N)n3cc(C[C@@H](C)CC)nn3)CC2)n1`, the activation factor was 5.68 and the activity change, negative = activation was -468% (active).
On the same counts, the results for `O=C(NCCc1c[nH]c2ccccc12)Nc1cccc2ccccc12` are 1.29 and -28.6% (inactive).
On the same counts, the results for `c1ccc(-c2cc3c(NCC4COc5ccccc5O4)ncnc3s2)cc1` (centres undefined) are 1.97 and -97.1% (active).
On the same counts, the results for `CC(O)c1nc2ccccc2n1Cc1nnc(-c2ccc(Cl)cc2)o1` (centres undefined) are 0.857 and 14.3% (inactive).
Take `Cc1cc(C)cc(C(=O)N(NC(=O)Nc2ccc(Cl)cc2)C(C)(C)C)c1`: the activation factor stood at 4.22 and the activity change, negative = activation is -322% (active).
The like results for `Cc1ccc(C(C)NC(=S)NCc2ccc(F)cc2)c(C)c1` (centres undefined) were, in that order, 1.39 and -38.5% (inactive).
The like results for `CC(C)(C)OC(=O)CC[C@@H](C(=O)NCCCCCCCCCCC(=O)N1CCN(C(=O)OC(C)(C)C)CC1)n1cc(CCCCCNC(=O)OC(C)(C)C)nn1` were, in that order, 1.51 and -51% (inactive).
On to `COc1ccc(Nc2nc(-c3cccs3)cs2)cc1`, for which the activation factor came out at 0.881 and the activity change, negative = activation is 11.9% (inactive).
In the case of `COc1ccc(COC(=O)Nc2cc3c(C(F)(F)F)nn(C)c3s2)cc1`, the activation factor stood at 1.23 and the activity change, negative = activation was -23.1% (inactive).
In the case of `O=C(Nc1cccc(Cl)c1)NC1CCN(C2CCCCC2)C1` (centres undefined), the activation factor was found to be 1.85 and the activity change, negative = activation was -84.9% (inactive).
On the same counts, the results for `Nc1c(C(=O)NCCc2ccccc2)nnn1Cc1ccc(Cl)cc1` are 1.1 and -9.55% (inactive).
The like results for `COc1cc(OC)c(C2N(c3ccccn3)C(=O)C3CCCN32)cc1OC` (centres undefined) were, in that order, 1.11 and -10.6% (inactive).
On the same counts, the results for `O=C(Nc1nc(-c2ccccc2)cs1)NC1CCCCC1` are 1.61 and -61.4% (inactive).
`Cc1ccc(NC(=O)Nc2ccc3c(c2)N(C)C(=O)CS3)cc1C`: the activation factor is 1.92 and the activity change, negative = activation was -91.7% (inactive).
The like results for `CCOC(=O)/C(C#N)=C\c1ccco1` were, in that order, 1.12 and -11.7% (inactive).
On the same counts, the results for `CCS(=O)(=O)n1nc(-c2ccccc2)nc1N` are 0.926 and 7.4% (inactive).
On the same counts, the results for `CSc1cccc(NC(=O)Nc2ccc(Cl)cc2)c1` are 2.06 and -106% (active).
In the case of `CCOC(=O)CNC(=O)Nc1cccc(Cl)c1C`, the activation factor worked out at 1.04 and the activity change, negative = activation is -4.45% (inactive).
The like results for `Cc1ccc2c(c1)nnn2C1CCN(S(C)(=O)=O)CC1` were, in that order, 0.904 and 9.55% (inactive).

The values above are taken from PubChem BioAssay AID434970 (Sanford-Burnham Center for Chemical Genomics, 2010).
